Here are results for 7 molecules from PubChem BioAssay (NCATS).

SMILES strings stand for the structures. A number with no mark means an inactive call. Results filed as inconclusive are left out. The source made the active and inactive calls. Unless noted, calls follow the shape of the dose curve; as a rule, active = well fitted curve in either direction with a large enough effect (not every such curve was filed as active); inconclusive = small, poorly fitted or top-dose-only effect, or another doubt; inactive = flat fitted curve, though single readings scatter.

Test [1] concerns the target Lysosomal acid glucosylceramidase (Homo sapiens) (UniProt P04062). Description: Glucocerebrosidase-p2 (AID 348; in the data active = potency below about 10 µM; also: potency is read from the fitted curve at half-maximal effect). Conditions: purified GBA, blue fluorogenic substrate, 40 min. An outline of the steps:
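Normal human glucocerebrosidase (0.2 nM) with blue fluorogenic substrate (80 uM final) in citrate/phosphate pH 5.9 with 10mM sodium taurocholate, 0.01% tween-20; 40 min RT, NaOH/glycine stop; fluorescence Ex 365/Em 440; AC50 from a titration from 0.6 nM upwards.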

Test [2] in a line: AP1 Signaling Pathway (AID 357). Also: % is scaled to controls: 0 for no effect and ±100 for the full control effect. The note with it: ME-180 AP-1-bla reporter, EGF-induced, beta-lactamase ratio, 5 h; at 7.69 µM (top of the series) unless noted. An outline of the steps: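 Cells are seeded overnight, exposed to compound titrations and an EC50 level of EGF for 5 hours at 37 °C, then loaded with CCF4 dye for 2.5 hours. Beta-lactamase activity under the AP-1 element is read as a blue/green ratio.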

Test [3] in a line: NFAT Signaling Pathway (AID 444).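 Also: carbachol stimulus at about its EC50 of 1 µM final; % is scaled to controls: 0 for no effect and ±100 for the full control effect.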 The note with it: Jurkat NFAT-bla M1, carbachol, beta-lactamase ratio, 5 h; at 7.69 µM (top of the series) unless noted. An outline of the steps:
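Jurkat cells with NFAT-driven β-lactamase reporter and co-expressed M1 receptor, stimulated with carbachol (final 1 uM, ~EC50), compound titration, 5 h at 37 °C. CCF4 loaded 1 h at RT; 460/530 nm ratio gave %activity and AC50.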

Test [4] can be described thus: Stat Signaling Pathway (AID 446).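 Also: ME-180 cervical cancer cells given 40 pM IL-6 alongside compound; SIE-controlled beta-lactamase reporter measured as 460/530 nm FRET emission ratio; % is scaled to controls: 0 for no effect and ±100 for the full control effect.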 Conditions: ME-180 (cervical carcinoma) SIE beta-lactamase reporter, IL-6 stimulated, 5 h; at 7.69 µM (top of the series) unless noted. An outline of the steps: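 Compound effects on IL-6-induced STAT reporter activity were measured in ME-180 cells. After overnight culture, cells were co-treated with 40 pM IL-6 for 5 hrs before beta-lactamase substrate loading at room temperature.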

Test [5] addresses Glucocorticoid receptor (Homo sapiens) (UniProt P04150). Description: GR-GFP Redistribution (AID 450;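 active = compounds whose dose series gives a full or clear partial fitted curve of increased nuclear translocation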; also: potency is read from the fitted curve at half-maximal effect). Conditions: U2OS GR-GFP nuclear translocation, laser cytometry, 2 h.
For test [6] the target is unchanged. Description: GR-EFC Redistribution (AID 451; calls by dose curve; also: potency is read from the fitted curve at half-maximal effect). Conditions: CHO-K1 GR-EFC translocation, beta-gal luminescence, 2 h. An outline of the steps: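 CHO-K1 cells expressing nuclear EA and GR-ED fragments of b-gal; compounds titrated up to 46 uM final, 2 h at 37 C. GR nuclear translocation read as complemented b-gal luminescence after 1 h RT detection.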
The target of test [7] is Mitogen-activated protein kinase 10 (Mus musculus) (UniProt Q61831). Nature of the test: JNK3 AlphaScreen Assay (AID 530).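 Also: kinase came from lysate of stimulated human HepG2 cells; signal reports phosphorylation of biotinylated GST-cJun 1-79 at Ser73 with 10 µM ATP; % is scaled to controls: 0 for no effect and ±100 for the full control effect.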 Conditions: JNK3 lysate, c-Jun phosphorylation; series mostly up to 57.1 µM. An outline of the steps:
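Activity was read by AlphaScreen after JNK3-containing HepG2 lysate (cytokine pre-activated) phosphorylated biotinylated GST-cJun with 10 uM ATP at room temperature. Phospho-Ser73 cJun antibody with Protein-A acceptor beads provided detection.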

For test [8], the target named is 3',5'-cyclic-AMP phosphodiesterase 4B (Homo sapiens) (UniProt Q07343). Nature of the test: qHTS Assay for Inhibitors of PDE-IV (AID 607; active = well fitted activation curve with a large enough effect in the main read-out, with a control signal flat, not every such curve was filed as active; also: % of control where 0% means no effect). The note with it: HEK293 ACTOne CNG channel cells, membrane potential fluorescence; series mostly up to 22.9 µM. An outline of the steps: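 ACTOne HEK293 cells carry a modified cAMP-gated CNG channel and express endogenous PDE4; plated 1000 cells/well, compounds up to 22.9 uM final. Membrane-potential dye fluorescence (ex 535/em 590) was read; parental cells received 10 uM forskolin + 100 uM RO 20-1724.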

For test [9], the target named is Cytochrome P450 2C9 (Homo sapiens) (UniProt P11712). Nature of the test: qHTS Assay for Inhibitors and Substrates of Cytochrome P450 2C9 (AID 883; active = well fitted curve in the direction sought with a large enough effect; an effect the other way counts as inactive or inconclusive; also: potency is read from the fitted curve at half-maximal effect; nearly all actives have a fitted effect of over 60% in size). Conditions: recombinant CYP2C9, luciferin-H luminescence, 60 min; series mostly up to 57.1 µM. An outline of the steps:
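10nM CYP2C9 + 100uM Luciferin-H (=KM), 25mM KPO4; cpd 10 min 37C; NADPH regen, 60 min 37C; stop/detect with P450 Glo-Buffer 20 min; luminescence. Norm. to 57uM sulphaphenazole as full inhibition.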
Background: In qHTS, concentration-response curves come from the screen itself.

Test [10] has as its target Cytochrome P450 2D6 (Homo sapiens) (UniProt P10635). Description: qHTS Assay for Inhibitors and Substrates of Cytochrome P450 2D6 (AID 891; active = well fitted curve in the direction sought with a large enough effect; an effect the other way counts as inactive or inconclusive; also: nearly all actives have a fitted effect of over 60% in size; also: potency is read from the fitted curve at half-maximal effect). Conditions: recombinant CYP2D6, luciferin-ME EGE luminescence; series mostly up to 11.4 µM. An outline of the steps: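 Luminescent read-out of luciferin formed by 5 nM human CYP2D6 demethylating 30 uM Luciferin-ME EGE (Km level) over 60 min at room temperature after NADPH regeneration addition. Data normalized to full inhibition by 1.43 uM quinidine.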

Test [11] concerns the target Cytochrome P450 1A2 (Homo sapiens) (UniProt P05177). Description: p450-cyp1a2 (AID 410; calls by dose curve; also: potency is read from the fitted curve at half-maximal effect;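 as to activity change, negative = inhibition: -100% = full effect of reference inhibitor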). Conditions: recombinant CYP1A2, luciferin-ME demethylation, luminescence; series mostly up to 11.4 µM. An outline of the steps: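 O-Demethylation of luciferin 6' methyl ether by human CYP1A2 is monitored as luciferase luminescence. Substrate sits at Km (100uM); enzyme is 20nM. Values are scaled to 57 uM furafylline as maximal inhibition.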

Test [12] concerns the target Luciferin 4-monooxygenase (Photinus pyralis) (UniProt P08659). Description: Biochemical firefly luciferase enzyme assay for NPC (AID 624030; active = well fitted curve in the direction sought with a large enough effect; an effect the other way counts as inactive or inconclusive;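 also: purified P. pyralis luciferase at 10 nM with luciferin and ATP substrate; 0% = DMSO and -100% = full luciferase inhibition by PTC124 control; nearly all actives have a fitted effect of over 70% in size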). The note with it: purified P. pyralis luciferase, luminescence, 5 min; series mostly up to 58.6 µM. An outline of the steps: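 Purified P. pyralis luciferase at 10 nM in 50 mM Tris Acetate (final), luminescence read within 5 minutes of enzyme addition to compounds. Activity normalised to PTC124 versus DMSO; concentration-response curves classed by r2, magnitude and activity.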

In test [13] the target is Cytochrome P450 3A4 (Homo sapiens) (UniProt P08684). Description: qHTS Assay for Activators of Cytochrome P450 3A4 (AID 885; active = well fitted curve in the direction sought with a large enough effect; an effect the other way counts as inactive or inconclusive; also: nearly all actives have a fitted effect of over 65% in size). Conditions: recombinant CYP3A4, Luciferin-PPXE luminescence, 60 min; series mostly up to 57.1 µM. An outline of the steps: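 CYP3A4 activity: Luciferin-PPXE O-dealkylation, 25uM substrate, 200mM KPO4, RT throughout. Read-out is luciferase luminescence; higher values reflect activation.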
Cytochrome P450 3A4 (Homo sapiens), sequence (P08684 whole entry, looked up): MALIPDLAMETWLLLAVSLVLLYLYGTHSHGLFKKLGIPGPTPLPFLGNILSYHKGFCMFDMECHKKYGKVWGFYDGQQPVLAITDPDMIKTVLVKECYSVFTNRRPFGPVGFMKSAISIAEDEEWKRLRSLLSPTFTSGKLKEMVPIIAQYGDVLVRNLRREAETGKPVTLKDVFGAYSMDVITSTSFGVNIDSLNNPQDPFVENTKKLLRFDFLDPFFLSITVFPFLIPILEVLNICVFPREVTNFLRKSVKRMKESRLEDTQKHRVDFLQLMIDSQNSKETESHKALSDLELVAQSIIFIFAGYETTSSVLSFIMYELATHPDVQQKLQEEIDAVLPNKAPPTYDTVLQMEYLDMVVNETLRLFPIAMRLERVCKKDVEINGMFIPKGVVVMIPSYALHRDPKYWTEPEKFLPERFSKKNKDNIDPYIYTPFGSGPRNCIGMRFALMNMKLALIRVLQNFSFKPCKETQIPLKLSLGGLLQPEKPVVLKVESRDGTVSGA

Lysosomal acid glucosylceramidase (Homo sapiens), sequence (P04062 whole entry, looked up): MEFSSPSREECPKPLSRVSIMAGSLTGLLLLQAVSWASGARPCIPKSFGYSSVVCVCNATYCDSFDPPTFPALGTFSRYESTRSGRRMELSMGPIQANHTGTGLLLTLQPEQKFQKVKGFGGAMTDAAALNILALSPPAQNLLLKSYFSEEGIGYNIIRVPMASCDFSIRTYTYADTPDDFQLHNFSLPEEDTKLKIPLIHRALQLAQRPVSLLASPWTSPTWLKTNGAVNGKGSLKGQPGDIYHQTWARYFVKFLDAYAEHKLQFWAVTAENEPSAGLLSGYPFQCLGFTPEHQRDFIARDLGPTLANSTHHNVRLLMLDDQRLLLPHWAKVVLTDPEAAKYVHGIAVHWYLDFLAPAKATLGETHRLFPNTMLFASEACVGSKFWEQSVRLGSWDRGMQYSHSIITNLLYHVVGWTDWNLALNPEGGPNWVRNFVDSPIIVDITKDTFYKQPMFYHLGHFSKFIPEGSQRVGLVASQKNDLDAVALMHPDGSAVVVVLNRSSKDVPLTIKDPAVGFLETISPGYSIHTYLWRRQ
Glucocorticoid receptor (Homo sapiens), sequence (P04150 whole entry, looked up, the tested form may be a part): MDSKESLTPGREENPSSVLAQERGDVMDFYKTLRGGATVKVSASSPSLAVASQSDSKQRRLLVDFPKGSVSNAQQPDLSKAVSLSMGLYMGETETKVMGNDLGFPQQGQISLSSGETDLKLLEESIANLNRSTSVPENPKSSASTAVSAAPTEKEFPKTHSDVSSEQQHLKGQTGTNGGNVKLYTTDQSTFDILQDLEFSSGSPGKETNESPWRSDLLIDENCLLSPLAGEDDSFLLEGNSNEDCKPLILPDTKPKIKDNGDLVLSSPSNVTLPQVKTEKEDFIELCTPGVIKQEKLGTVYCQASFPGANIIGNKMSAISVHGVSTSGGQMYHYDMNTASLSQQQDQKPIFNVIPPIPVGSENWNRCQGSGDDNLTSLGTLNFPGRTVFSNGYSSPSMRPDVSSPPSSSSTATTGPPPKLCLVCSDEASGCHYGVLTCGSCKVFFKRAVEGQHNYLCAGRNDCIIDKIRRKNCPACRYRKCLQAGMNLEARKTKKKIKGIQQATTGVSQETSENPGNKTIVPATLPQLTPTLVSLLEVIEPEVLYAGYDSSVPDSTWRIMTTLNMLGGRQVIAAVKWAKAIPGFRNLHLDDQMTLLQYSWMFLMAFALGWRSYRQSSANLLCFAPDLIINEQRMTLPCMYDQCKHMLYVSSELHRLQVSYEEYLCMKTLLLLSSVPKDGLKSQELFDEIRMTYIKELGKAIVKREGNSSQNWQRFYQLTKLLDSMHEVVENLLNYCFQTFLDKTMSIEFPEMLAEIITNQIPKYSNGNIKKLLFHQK
3',5'-cyclic-AMP phosphodiesterase 4B (Homo sapiens), sequence (Q07343 whole entry, looked up): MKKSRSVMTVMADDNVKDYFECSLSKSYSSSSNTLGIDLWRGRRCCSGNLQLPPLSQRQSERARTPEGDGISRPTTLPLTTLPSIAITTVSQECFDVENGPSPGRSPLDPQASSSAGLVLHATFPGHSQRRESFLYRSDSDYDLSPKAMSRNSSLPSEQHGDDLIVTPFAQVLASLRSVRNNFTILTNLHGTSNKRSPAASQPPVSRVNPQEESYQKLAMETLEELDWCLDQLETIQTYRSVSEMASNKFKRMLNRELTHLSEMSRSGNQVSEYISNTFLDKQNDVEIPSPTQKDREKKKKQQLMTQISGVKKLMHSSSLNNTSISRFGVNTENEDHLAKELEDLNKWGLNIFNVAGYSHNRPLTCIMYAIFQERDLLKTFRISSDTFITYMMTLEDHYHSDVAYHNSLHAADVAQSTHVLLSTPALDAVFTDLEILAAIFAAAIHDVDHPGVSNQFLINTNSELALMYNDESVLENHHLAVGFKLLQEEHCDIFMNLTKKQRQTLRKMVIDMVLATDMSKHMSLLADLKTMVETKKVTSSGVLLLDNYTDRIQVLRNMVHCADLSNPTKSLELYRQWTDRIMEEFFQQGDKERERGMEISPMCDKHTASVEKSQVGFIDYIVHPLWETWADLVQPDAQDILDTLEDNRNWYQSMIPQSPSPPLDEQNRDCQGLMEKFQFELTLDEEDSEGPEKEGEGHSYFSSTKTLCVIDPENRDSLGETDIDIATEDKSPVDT
Cytochrome P450 2D6 (Homo sapiens), sequence (P10635 whole entry, looked up): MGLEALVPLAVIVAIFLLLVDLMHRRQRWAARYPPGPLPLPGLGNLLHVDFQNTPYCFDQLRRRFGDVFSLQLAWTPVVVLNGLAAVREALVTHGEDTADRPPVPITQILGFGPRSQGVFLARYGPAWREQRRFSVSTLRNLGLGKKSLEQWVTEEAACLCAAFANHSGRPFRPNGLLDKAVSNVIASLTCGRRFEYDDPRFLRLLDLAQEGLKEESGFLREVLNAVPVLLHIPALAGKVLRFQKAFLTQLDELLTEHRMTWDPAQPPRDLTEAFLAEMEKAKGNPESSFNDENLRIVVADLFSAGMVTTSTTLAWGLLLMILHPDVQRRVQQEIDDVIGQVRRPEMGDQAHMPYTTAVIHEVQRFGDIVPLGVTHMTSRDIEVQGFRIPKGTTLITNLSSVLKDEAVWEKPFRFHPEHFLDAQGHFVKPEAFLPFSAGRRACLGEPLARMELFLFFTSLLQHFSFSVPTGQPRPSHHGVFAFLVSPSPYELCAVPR
Cytochrome P450 1A2 (Homo sapiens), sequence (P05177 whole entry, looked up): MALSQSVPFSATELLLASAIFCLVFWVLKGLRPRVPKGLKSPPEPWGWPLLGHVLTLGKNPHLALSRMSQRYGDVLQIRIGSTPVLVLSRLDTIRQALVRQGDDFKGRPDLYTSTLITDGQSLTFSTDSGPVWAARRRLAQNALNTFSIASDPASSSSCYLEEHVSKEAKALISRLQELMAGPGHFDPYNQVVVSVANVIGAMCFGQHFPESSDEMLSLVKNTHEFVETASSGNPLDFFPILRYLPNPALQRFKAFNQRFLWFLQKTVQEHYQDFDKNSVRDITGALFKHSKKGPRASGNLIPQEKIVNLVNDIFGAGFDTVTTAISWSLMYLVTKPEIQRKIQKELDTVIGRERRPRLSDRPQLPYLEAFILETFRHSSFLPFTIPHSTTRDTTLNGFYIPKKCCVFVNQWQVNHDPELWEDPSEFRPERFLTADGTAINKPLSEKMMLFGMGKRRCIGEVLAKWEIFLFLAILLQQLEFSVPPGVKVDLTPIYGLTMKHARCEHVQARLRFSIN
Luciferin 4-monooxygenase (Photinus pyralis), sequence (P08659 whole entry, looked up): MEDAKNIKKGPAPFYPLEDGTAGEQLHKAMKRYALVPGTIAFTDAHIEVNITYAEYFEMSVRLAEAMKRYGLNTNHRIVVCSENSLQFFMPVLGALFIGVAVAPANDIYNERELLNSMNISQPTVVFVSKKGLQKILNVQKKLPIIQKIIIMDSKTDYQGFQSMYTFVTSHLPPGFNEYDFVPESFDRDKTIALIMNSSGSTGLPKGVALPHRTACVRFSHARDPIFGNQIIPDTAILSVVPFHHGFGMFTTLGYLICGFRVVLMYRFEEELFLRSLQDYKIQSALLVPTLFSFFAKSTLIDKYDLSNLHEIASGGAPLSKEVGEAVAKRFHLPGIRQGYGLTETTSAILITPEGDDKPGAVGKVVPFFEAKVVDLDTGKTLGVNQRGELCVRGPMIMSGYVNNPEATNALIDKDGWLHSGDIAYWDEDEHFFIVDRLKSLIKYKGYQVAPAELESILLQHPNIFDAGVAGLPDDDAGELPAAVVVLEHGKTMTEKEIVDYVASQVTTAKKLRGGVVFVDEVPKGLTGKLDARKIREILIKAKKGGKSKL
Cytochrome P450 2C9 (Homo sapiens), sequence (P11712 whole entry, looked up): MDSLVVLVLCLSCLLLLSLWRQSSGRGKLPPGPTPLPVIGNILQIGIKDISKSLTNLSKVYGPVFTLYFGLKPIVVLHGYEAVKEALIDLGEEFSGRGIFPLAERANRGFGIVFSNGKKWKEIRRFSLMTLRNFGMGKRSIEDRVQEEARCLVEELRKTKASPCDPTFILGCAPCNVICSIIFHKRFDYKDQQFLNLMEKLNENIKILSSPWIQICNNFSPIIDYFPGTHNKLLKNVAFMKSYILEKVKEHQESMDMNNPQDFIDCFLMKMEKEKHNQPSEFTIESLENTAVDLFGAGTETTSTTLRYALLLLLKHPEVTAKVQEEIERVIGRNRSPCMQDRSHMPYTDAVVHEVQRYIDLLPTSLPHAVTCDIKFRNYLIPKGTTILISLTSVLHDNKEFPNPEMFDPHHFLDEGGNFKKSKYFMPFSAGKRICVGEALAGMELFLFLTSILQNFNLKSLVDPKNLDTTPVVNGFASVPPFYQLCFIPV

In the case of `CCSCC[C@H](N)C(=O)O`, the Potency in test [1] was above 11.4 µM; in test [5], above 46 µM; in test [6], above 9.22 µM. Further, the figures for the activity change, negative = inhibition in [2], in test [3] and in [7] were 4.84%, 3.15% and 3.04% [at 11.4 µM], respectively. Besides, in test [4], the activity, negative = inhibition is -0.0113%. Besides, the result in [8] was inactive.

With `O.O.[NH-]C1(C(=O)O)CCCC1.[NH-]C1(C(=O)O)CCCC1.[Ni+2]`, the values for the Potency in test [1], in test [5] and in [6] were above 11.4 µM, above 46 µM and above 9.22 µM, respectively. Further, the activity change, negative = inhibition was 8.54% in test [2], -0.81% in test [3] and -2.59% [at 11.4 µM] in test [7]. Also, the activity, negative = inhibition in [4] is -5.65%. Besides, in test [8], the result was inactive.

In the case of `C[C@@]12CC[C@H]3[C@@H](CC[C@H]4C[C@@H](O)CC[C@]43C)[C@H]1CC[C@@H]2C(=O)C[C@H](O)C(F)(F)F`, the Potency in [1] is above 11.4 µM; in test [5] it was above 46 µM; in [6], above 9.22 µM. Further, the activity change, negative = inhibition is 5.97% in test [2], 5.84% in [3] and -0.552% [at 11.4 µM] in test [7]. Also, the activity, negative = inhibition in test [4] is -6.11%. In addition, the molecule was called inactive in test [8].

For the molecule `CC1=NN(c2ccccc2)C(=O)[C@@H]1N=Nc1ccc([As](=O)(O)O)c(O)c1`, the Potency was above 11.4 µM in [1], above 46 µM in [5], above 9.22 µM in [6] and 3.16 µM (active) in [9]. Moreover, the activity change, negative = inhibition is 6.32% in test [2], 12.3% in test [3] and -2.32% [at 11.4 µM] in test [7]. Moreover, the activity, negative = inhibition in test [4] is -13.3%. In [8], the outcome was inactive. Besides, in test [10], the Potency result was “inactive”.

As for `c1ccc2c(c1)Sc1ccccc1N2C[C@H]1CN2CCC1CC2`, the Potency in [1] was above 11.4 µM; in [5], above 46 µM; in [10] it was 0.398 µM (active). Also, the activity change, negative = inhibition in test [2] is 24.9%; in test [7] it was 3.89% [at 11.4 µM]. The Potency result in test [11] is “inactive”. Besides, the activity, negative = inhibition in test [4] was 9.78%. The molecule was called inactive in test [8] and in test [12].

Turning to `Cc1ccc(C2(c3ccc(C)c(O)c3C)CCN(C)CC2)c(C)c1O`, the results for the Potency in test [1], in test [11] and in [5] were above 11.4 µM, 5.01 µM (active) and above 46 µM, respectively. Also, the activity change, negative = inhibition was 2.94% in [2] and 1.97% [at 11.4 µM] in test [7]. Besides, the activity, negative = inhibition in [4] was 3.48%. In test [8], the molecule was classed as inactive.

As for `c1cc(CCN2CCCCC2)ccn1`, the Potency in [1] was above 11.4 µM; in test [5], above 46 µM; in test [6], above 9.22 µM. In addition, the activity change, negative = inhibition in [2] was 1.53%; in test [3] it was 7.13%; in [7], 1.02% [at 11.4 µM]. Besides, the activity, negative = inhibition in test [4] is 6.27%. Moreover, the molecule was classed as inactive in [8]. For the same molecule, the activity change, positive = activation in test [13] was -36% [at 11.4 µM].
